Laboratory results as given in PubChem BioAssay AID1159580 (chemical genetic matrix, 2015).
Among all 5,500 compounds or so, about 2,000 (36%) were called active. Inconclusive results (about 18%) are left out. No stated cut-off is given here; in the data, active means normalized growth mostly below about 0.91 (no sharp cut-off); inconclusive means no clear call, values can overlap the other calls; inactive means mostly above about 0.92. This is one part of the list.

Experiment: chemical genetic growth profiling, strain panel (AID 1159580);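 further: tested at 20 µM; growth read once vehicle control cultures reached saturation at 30 °C; 1 = growth at the plate median or of vehicle wells; lower values mean less growth of the strain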
Conditions: growth OD
[1] = S. cerevisiae deletion strains, locus YGR078C, strain PAC10, active compounds read low
[2] = S. cerevisiae deletion strains, locus YMR263W, strain SAP30, active compounds read low
[3] = S. cerevisiae deletion strains, locus YNL153C, strain GIM3, active compounds read low
[4] = S. cerevisiae deletion strains, locus YNL322C, strain KRE1, active compounds read low
[5] = S. cerevisiae deletion strains, locus YPL055C, strain LGE1, active compounds read low
[6] = S. cerevisiae deletion strains, locus YPL241C, strain CIN2, active compounds read low

Measured: normalized growth

CC1=C(C(=O)O)N2C(=O)[C@@H](NC(=O)C(N)C3=CCC=CC3)[C@H]2SC1 (stereo partly drawn)
inactive: S. cerevisiae deletion strains, locus YAL040C, strain CLN3, active compounds read low 1.02 | S. cerevisiae deletion strains, locus YDR363W, strain ESC2, active compounds read low 1.03 | S. cerevisiae deletion strains, locus YER002W, strain NOP16, active compounds read low 1.02 | [1] 1.01 | [2] 1.03 | [3] 1.01 | S. cerevisiae deletion strains, locus YNL175C, strain NOP13, active compounds read low 1.02 | S. cerevisiae deletion strains, locus YNL197C, strain WHI3, active compounds read low 1.03 | S. cerevisiae deletion strains, locus YNL224C, strain SQS1, active compounds read low 1.01 | [4] 1.03 | S. cerevisiae deletion strains, locus YOR083W, strain WHI5 (second series), active compounds read low 1.04 | [5] 1.02 | [6] 1.01

CN=C1CN(O)C(c2ccccc2)=c2cc(Cl)ccc2=N1
inactive: S. cerevisiae deletion strains, locus YAL013W, strain DEP1, active compounds read low 0.989 | S. cerevisiae deletion strains, locus YBR021W, strain FUR4, active compounds read low 1.06 | S. cerevisiae deletion strains, locus YBR229C, strain ROT2, active compounds read low 0.969 | S. cerevisiae deletion strains, locus YCL029C, strain bik1, active compounds read low 0.981 | S. cerevisiae deletion strains, locus YDL035C, strain GPR1, active compounds read low 1.01 | S. cerevisiae deletion strains, locus YDL074C, strain BRE1, active compounds read low 0.965 | S. cerevisiae deletion strains, locus YDL101C, strain DUN1, active compounds read low 0.974 | S. cerevisiae deletion strains, locus YDL134C, strain PPH21, active compounds read low 0.983 | S. cerevisiae deletion strains, locus YDL185W, strain tfp1, active compounds read low 0.946 | S. cerevisiae deletion strains, locus YDL192W, strain arf1, active compounds read low 0.983 | S. cerevisiae deletion strains, locus YDR101C, strain arx1, active compounds read low 1.01 | S. cerevisiae deletion strains, locus YDR150W, strain NUM1, active compounds read low 0.971 | S. cerevisiae deletion strains, locus YDR162C, strain NBP2, active compounds read low 0.94 | S. cerevisiae deletion strains, locus YDR318W, strain mcm21, active compounds read low 1.01 | S. cerevisiae deletion strains, locus YDR388W, active compounds read low 0.983 | S. cerevisiae deletion strains, locus YDR502C, strain sam2, active compounds read low 0.971 | S. cerevisiae deletion strains, locus YEL061C, strain CIN8, active compounds read low 0.985 | S. cerevisiae deletion strains, locus YER110C, active compounds read low 0.985 | S. cerevisiae deletion strains, locus YER155C, strain BEM2, active compounds read low 0.997 | S. cerevisiae deletion strains, locus YER167W, strain BCK2, active compounds read low 1 | S. cerevisiae deletion strains, locus YGL078C, strain dbp3, active compounds read low 0.975 | S. cerevisiae deletion strains, locus YGL086W, strain mad1, active compounds read low 1 | S. cerevisiae deletion strains, locus YGL248W, strain PDE1, active compounds read low 0.978 | [1] 0.978 | S. cerevisiae deletion strains, locus YGR135W, strain pre9, active compounds read low 0.955 | S. cerevisiae deletion strains, locus YGR229C, strain SMI1, active compounds read low 0.993 | S. cerevisiae deletion strains, locus YGR252W, strain gcn5, active compounds read low 1.06 | S. cerevisiae deletion strains, locus YHR030C, strain SLT2, active compounds read low 1 | S. cerevisiae deletion strains, locus YHR079C, strain IRE1 (second series), active compounds read low 0.991 | S. cerevisiae deletion strains, locus YHR094C, strain hxt1, active compounds read low 0.987 | S. cerevisiae deletion strains, locus YHR129C, strain ARP1, active compounds read low 0.992 | S. cerevisiae deletion strains, locus YHR200W, strain rpn10, active compounds read low 0.983 | S. cerevisiae deletion strains, locus YIL066C, strain RNR3, active compounds read low 0.97 | S. cerevisiae deletion strains, locus YIL073C, strain SPO22, active compounds read low 1.02 | S. cerevisiae deletion strains, locus YIL125W, strain kgd1, active compounds read low 0.978 | S. cerevisiae deletion strains, locus YIR030C, strain dcg1, active compounds read low 0.985 | S. cerevisiae deletion strains, locus YJL095W, strain BCK1, active compounds read low 0.981 | S. cerevisiae deletion strains, locus YJL134W, strain LCB3, active compounds read low 0.997 | S. cerevisiae deletion strains, locus YJL168C, strain set2, active compounds read low 0.984 | S. cerevisiae deletion strains, locus YJL187C, strain SWE1 (second series), active compounds read low 0.959 | S. cerevisiae deletion strains, locus YJR043C, strain POL32, active compounds read low 1.03 | S. cerevisiae deletion strains, locus YJR075W, strain HOC1, active compounds read low 0.988 | S. cerevisiae deletion strains, locus YKL009W, strain mrt4, active compounds read low 0.982 | S. cerevisiae deletion strains, locus YKL068W, active compounds read low 0.988 | S. cerevisiae deletion strains, locus YKL085W, strain MDH1 (second series), active compounds read low 0.978 | S. cerevisiae deletion strains, locus YKL085W, strain MDH1, active compounds read low 0.978 | S. cerevisiae deletion strains, locus YKL190W, strain CNB1, active compounds read low 0.979 | S. cerevisiae deletion strains, locus YKR001C, strain vps1, active compounds read low 0.998 | S. cerevisiae deletion strains, locus YLR039C, strain RIC1, active compounds read low 0.973 | S. cerevisiae deletion strains, locus YLR058C, strain SHM2, active compounds read low 0.983 | S. cerevisiae deletion strains, locus YLR102C, strain apc9, active compounds read low 0.976 | S. cerevisiae deletion strains, locus YLR262C, strain YPT6, active compounds read low 0.969 | S. cerevisiae deletion strains, locus YLR268W, strain sec22, active compounds read low 0.991 | S. cerevisiae deletion strains, locus YLR330W, strain CHS5, active compounds read low 0.998 | S. cerevisiae deletion strains, locus YLR342W, strain FKS1 (second series), active compounds read low 1.06 | S. cerevisiae deletion strains, locus YLR371W, strain rom2, active compounds read low 0.969 | S. cerevisiae deletion strains, locus YLR418C, strain cdc73, active compounds read low 0.951 | S. cerevisiae deletion strains, locus YML016C, strain PPZ1, active compounds read low 0.988 | S. cerevisiae deletion strains, locus YML032C, strain rad52, active compounds read low 0.989 | S. cerevisiae deletion strains, locus YML124C, strain tub3, active compounds read low 0.984 | S. cerevisiae deletion strains, locus YMR078C, strain ctf18, active compounds read low 0.98 | [2] 0.957 | S. cerevisiae deletion strains, locus YMR307W, strain GAS1, active compounds read low 1.06 | S. cerevisiae deletion strains, locus YNL067W, strain RPL9B, active compounds read low 0.974 | S. cerevisiae deletion strains, locus YNL128W, strain TEP1, active compounds read low 0.966 | [3] 0.962 | S. cerevisiae deletion strains, locus YNL233W, strain BNI4, active compounds read low 0.98 | S. cerevisiae deletion strains, locus YNL250W, strain rad50, active compounds read low 0.981 | S. cerevisiae deletion strains, locus YNL271C, strain bni1, active compounds read low 0.985 | S. cerevisiae deletion strains, locus YNL298W, strain CLA4, active compounds read low 0.977 | S. cerevisiae deletion strains, locus YNL307C, strain MCK1, active compounds read low 0.999 | [4] 0.987 | S. cerevisiae deletion strains, locus YNR052C, strain pop2, active compounds read low 0.985 | S. cerevisiae deletion strains, locus YOL006C, strain TOP1, active compounds read low 0.949 | S. cerevisiae deletion strains, locus YOL012C, strain htz1 0.854 | S. cerevisiae deletion strains, locus YOL147C, strain pex11, active compounds read low 0.995 | S. cerevisiae deletion strains, locus YOR061W, strain CKA2, active compounds read low 0.969 | S. cerevisiae deletion strains, locus YOR069W, strain VPS5, active compounds read low 1 | S. cerevisiae deletion strains, locus YOR136W, strain idh2, active compounds read low 0.988 | S. cerevisiae deletion strains, locus YOR144C, strain elg1, active compounds read low 0.984 | S. cerevisiae deletion strains, locus YOR184W, strain ser1, active compounds read low 1.01 | S. cerevisiae deletion strains, locus YOR316C, strain cot1, active compounds read low 0.975 | [5] 0.934 | [6] 0.99 | S. cerevisiae deletion strains, locus YPR119W, strain clb2, active compounds read low 0.989 | S. cerevisiae deletion strains, locus YPR141C, strain kar3, active compounds read low 0.962 | S. cerevisiae deletion strains, locus YPR163C, strain tif3, active compounds read low 0.988 | S. cerevisiae deletion strains, locus YPR167C, strain met16, active compounds read low 0.983 | S. cerevisiae deletion strains, strain wtn01, active compounds read low 0.984 | S. cerevisiae strains, strain wild type, active compounds read low 0.994
